Compound activity: PubChem, National Center for Advancing Translational Sciences (NCATS)
Shown is part of a subset that was picked to be rich in hits.
Pf Dd2 growth – inhibitors of Plasmodium falciparum Dd2 growth. P. falciparum Dd2 growth, SYBR Green, 72 h. Potency, µM (series often up to 28.9 µM), without a hit: at the top dose activity, negative = inhibition, actives largely listed as inhibitors. hit rate 4.3% among 120,000; active means well fitted inhibition curve with a large enough effect;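 further: plate controls were DMSO vehicle for no effect and reference drug for full effect; nearly all actives have a fitted effect of over 65% in size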
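Readout: SYBR Green fluorescence, 485 nm excitation, 535 nm emission, after ~16 h lysis at 37C. Before that, Dd2-infected red cells (2.5% hematocrit) grew 72 h with compound, 29 uM top final concentration.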
* hit, by the source's call; i = inactive. Potency means the concentration at half of the fitted maximal effect.

SMILES | Pf Dd2 growth
Cc1ccc(NC(=O)Cn2c(=O)n(Cc3nc(-c4ccccc4)no3)c(=O)c3cc4c(cc32)OCO4)c(C)c1 | 86.6%
CCOC(=O)c1ccc(Nc2nc3ccccc3n3c(C)nnc23)cc1 | -23.5%
COc1cc(Cl)cc(CN2CCN(c3ncccc3C#N)CC2)c1OC | i
Cc1ccc(NC(=O)Cn2cccc2-c2nc(-c3ccccc3)no2)c(Cl)c1 | 4.8%
COc1ccc(NC(=O)c2cccn2-c2nnc(N3CCCCC3)s2)cc1Cl | 6.4%
COc1ccccc1C(=O)NC1CC(=O)N(Cc2cccc(F)c2)C1 (centres undefined) | -2.7%
O=C1COc2ccc(-c3ccncc3)nc2CN1Cc1ccccc1 | i
O=C(c1cc(F)c(F)c(F)c1)N1CCC2(CCCNC2)C1 (centres undefined) | 3.4%
O=C1NC2(CCN(Cc3ccccc3C(F)(F)F)C2)COc2ccccc21 (centres undefined) | i
O=C(NC1CC1)c1ccccc1OCC1CCCN(Cc2cn[nH]c2-c2ccc(F)cc2)C1 (centres undefined) | -7.7%
Cc1ccc(C(=O)N2CCC(N3CC(OCC4CC4)C34CCCCC4)CC2)cn1 (centres undefined) | -4.9%
CNC(=O)c1cc(-c2ccc(N3CCOCC3)cc2)cc2c1OCCN2Cc1cccnc1 | 10µM*
CCOC(=O)c1cccc(NC(=O)c2cc3sccc3n2Cc2ccc(Cl)cc2)c1 | 11.2µM*
